AmpC inh detg – inhibitors of E. coli AmpC beta-lactamase with detergent; AID 485294; Potency, µM (series often up to 114 µM), most hits filed as inhibitors; AmpC hydrolysis of nitrocefin, absorbance 480 nm, 0.01% Triton; P00811; 370,000 compounds, 0.041% hits; also: nearly all actives have a fitted effect of over 25% in size
Target sequence (P00811 whole entry, looked up): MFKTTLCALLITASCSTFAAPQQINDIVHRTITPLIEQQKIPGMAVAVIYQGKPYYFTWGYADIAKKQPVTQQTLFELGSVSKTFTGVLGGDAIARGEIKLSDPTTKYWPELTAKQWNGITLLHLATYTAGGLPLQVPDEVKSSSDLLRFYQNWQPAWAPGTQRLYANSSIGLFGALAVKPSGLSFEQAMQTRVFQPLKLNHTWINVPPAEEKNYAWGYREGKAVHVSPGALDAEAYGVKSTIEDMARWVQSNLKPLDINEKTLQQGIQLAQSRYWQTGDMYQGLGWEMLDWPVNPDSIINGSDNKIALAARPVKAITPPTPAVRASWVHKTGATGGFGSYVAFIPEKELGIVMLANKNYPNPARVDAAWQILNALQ
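AmpC (5.3 nM in the dispensed reagent) in 20 mM phosphate pH 7.0 with 0.01% (detergent screen) or 0.0001% Triton X-100 was preincubated with compounds for 15 min at room temperature. Nitrocefin was then added from an 800 uM solution, and hydrolysis was followed at 480 nm.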
Shiga inhibitor – Shiga toxin inhibition; Vero cells, Shiga toxin protein synthesis inhibition reporter; inhibition, % at 38.7 µM; 290,000 compounds, 9.2% hits; AID 2315; in the data active = inhibition mostly above about 28%, no sharp cut-off; inactive = mostly below about 43%
SARS PLP yeast – SARS-CoV PLP inhibition in yeast | S. cerevisiae expressing SARS-CoV PLpro, growth rescue | Potency, µM (doses to about 32.9 µM), actives largely listed as activators | 330,000 compounds, 0.19% hits; calls by dose curve; also: nearly all actives have a fitted effect of over 55% in size
AmpC inh no detg – blocks E. coli AmpC beta-lactamase in detergent-free assay | AID 485341 | Potency, µM (highest dose often 57.1 µM), most hits filed as inhibitors | AmpC nitrocefin hydrolysis, absorbance 480 nm, 0.0001% Triton | P00811 | 330,000 compounds, 0.52% hits; also: nearly all actives have a fitted effect of over 20% in size
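AmpC (5.3 nM in the dispensed reagent) in 20 mM phosphate pH 7.0 with 0.01% (detergent screen) or 0.0001% Triton X-100 was preincubated with compounds for 15 min at room temperature. Nitrocefin was then added from an 800 uM solution, and hydrolysis was followed at 480 nm.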
AMA1-RON2 inh – AMA1-RON2 (P. falciparum) interaction inhibition; AlphaScreen AMA1-biotinylated RON2 peptide binding; 360,000 compounds, 0.2% hits; AID 720542; Potency, µM (top dose mostly 58.2 µM), usual class: inhibitors; also: nearly all actives have a fitted effect of over 45% in size
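AMA1 (3D7) with his tag at 25 nM final met compounds first, then biotinylated RON2 peptide at 25 nM; detection used donor plus acceptor beads, 10 µg/mL apiece, read by AlphaScreen after 30 min at room temperature.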
CHX counter – counter-screen hit for Shiga toxin inhibitors, cycloheximide; cell reporter, cycloheximide protein synthesis inhibition counterscreen; max response, %; 300,000 compounds, 12% hits; in the data active = max response mostly above about 13%, no sharp cut-off; inactive = mostly below about 14%; also: read at 38.3 µM for the half of the compounds with a filed dose
Large screens that a line does not name were inactive. The entries come from a sample that favours hits as a whole. Unless noted, calls follow the shape of the dose curve; as a rule, active = well fitted curve in the direction sought with a large enough effect; inconclusive = small, poorly fitted or top-dose-only effect, or another doubt; inactive = no such curve, though single readings can be large; an effect the other way counts as inactive or inconclusive.

Cc1c(/C=C2\SC(=Nc3cccc(C(=O)O)c3)NC2=O)c2ccccc2n1C	none
Cc1nn(C)c(C)c1NC(=O)COc1ccc(F)cc1Br	none (no result: AmpC inh detg, Shiga inhibitor, CHX counter)
COc1cccc(Nc2ncnc3ccccc23)c1	Shiga inhibitor 99, CHX counter 31
c1ccc(Cc2nc(-c3ccccn3)no2)cc1	Shiga inhibitor 94, CHX counter 50
O=C(Cc1cccc2ccccc12)Nc1nc2ccccc2[nH]1	none
COc1ncccc1-c1nnn(-c2ccc(Cl)c(Cl)c2)n1	CHX counter 18.0
COc1cc(C)ccc1OCc1cc(C(=O)NC2CCOCC2)no1	none (no result: AmpC inh detg, Shiga inhibitor, SARS PLP yeast, AmpC inh no detg, CHX counter)
Cc1nnc(SCc2cnc(-c3ccc(C(C)C)cc3)s2)n1C	CHX counter 27.1
CCN=c1scc(-c2cccs2)n1/N=C/c1cc(OC)ccc1O	AmpC inh detg inconclusive, AMA1-RON2 inh inconclusive, CHX counter 51
Cn1c(CN2CCCCC2)nc2cc(NC(=O)c3ccccc3)ccc21	Shiga inhibitor 51, CHX counter 36
CC(C)(C)c1ccc(-c2nc(NCc3cccnc3)c3ccccc3n2)cc1	Shiga inhibitor 76, CHX counter 51
COc1ccc(NC(=O)c2sc(=O)n(Cc3ccc(F)c(Cl)c3)c2C)cc1OC	none (no result: AmpC inh detg, Shiga inhibitor, SARS PLP yeast, AmpC inh no detg, CHX counter)
COc1ccc(/C=N/NC(=O)c2ccc(COc3cccc4cccnc34)cc2)cc1OC	none
CN=c1scc(C)n1/N=C/c1ccc(O)cc1O	Shiga inhibitor 30, CHX counter 25
O=C(CSc1nnc(Cc2ccccc2)o1)Nc1ccc2c(c1)OCO2	CHX counter 38
Cc1sc(NC(=O)c2ccco2)c(CN2CCN(c3ccccn3)CC2)c1C	CHX counter 32
Cc1ccc(Cl)cc1NC(=O)Nc1cccs1	AmpC inh no detg 14.1µM
COc1ccc(C2=NN(C(=O)c3ccccc3)C(c3ccccc3)C2)c(O)c1 (centres undefined)	none
CCCC(C)C(=O)Nc1nc(C)c(-c2csc(Nc3ccccc3OC)n2)s1 (centres undefined)	none
Cc1sc(N/N=C/c2cccnc2)nc1-c1ccc(Cl)cc1	CHX counter 15
O=C(NCc1cc(F)ccc1F)C1CCC(=O)N(C2CCCCCC2)C1 (centres undefined)	Shiga inhibitor 86, CHX counter 35
Cc1cc(=O)[nH]c(S/C=C/c2ccccc2)n1	Shiga inhibitor 57.5, CHX counter 28.1
O=C(/C=N/NC(=O)c1ccccc1Br)c1ccccc1	Shiga inhibitor 81, CHX counter 46
Cc1ccc2sc3ccc(NC(=O)c4ccccc4Cl)cc3c(=O)c2c1	Shiga inhibitor 42.9, CHX counter 35.1
CCCCN(C(=O)Cc1ccc(S(=O)(=O)N2CCOCC2)s1)c1ccccc1	AmpC inh detg inconclusive (no result: Shiga inhibitor, CHX counter)
Cc1cc(C)n(-c2nnc(NC(C)(C)C)nn2)n1	Shiga inhibitor 54, CHX counter 26
O=C(NCCc1ccc(Cl)cc1)C12CC3CC(CC(O)(C3)C1)C2	CHX counter 19
CCN(CC)S(=O)(=O)N1CCC(C(=O)NCCC2=CCCCC2)CC1	none
O=C(NCC1COCCO1)C1CCN(S(=O)(=O)c2ccccc2)CC1 (centres undefined)	none
Cc1ccc2c(c1)C(=O)CC(c1ccc3c(c1)OCCO3)O2 (centres undefined)	Shiga inhibitor 64, CHX counter 41
CCCc1cc(=O)oc2cc(C)cc(OCC(=O)Nc3ccccn3)c12	CHX counter 20
CCOC(=O)N1CCC(NC(=O)c2ccc3c(c2)sc2nc(-c4ccccc4)cn23)CC1	Shiga inhibitor 69, CHX counter 39
Cc1nn(Cc2noc(C(=O)NCc3ccc(F)cc3)n2)c(C)c1Br	none
O=C1CCC(=O)N1OCCCOc1ccccc1	none
Cc1onc(-c2ccccc2Cl)c1C(=O)OCC(=O)c1ccc2c(c1)OCCO2	Shiga inhibitor 121, CHX counter 59
Fc1ccc(N=C2NN=C(c3cc(F)ccc3F)CS2)cc1	Shiga inhibitor 69.0, CHX counter 54.2
Cc1ccc(S(=O)(=O)N2CCOCC2)cc1C(=O)Nc1ccc(-c2cn3ccsc3n2)cc1	CHX counter 20
C[C@H](NC(=O)Cc1cccc2ccccc12)C(=O)N1CCCN(C)CC1	none
CCC(=O)N1CCc2cc(-c3csc(NC(=O)c4ccco4)n3)ccc21	CHX counter 27.8
CCOc1ccc(C(=O)NCC(=O)N2CCCCCCC2)cc1	none (no result: Shiga inhibitor, CHX counter)
COc1ccc(-n2c(-c3ccc(C)cc3)n[nH]c2=S)cc1	AmpC inh detg inconclusive
Cc1ccccc1NC(=O)COC(=O)c1ccc2c(c1)OCCO2	AmpC inh detg inconclusive (no result: Shiga inhibitor, CHX counter)
O=C(NC1CCCC1)c1ccc([N+](=O)[O-])s1	AmpC inh detg inconclusive
COCCCNC(=O)c1cccc2c(=O)c(C)c(-c3ccccc3)oc12	none
Cc1ccc(N2C(=O)SC(Cc3ccccc3)C2=O)cc1 (centres undefined)	Shiga inhibitor 42, CHX counter 14
COc1ccc(S(=O)(=O)N(CC(=O)NCc2ccco2)c2ccccc2OC)cc1	none
COc1ccccc1NCc1ccc([N+](=O)[O-])s1	SARS PLP yeast inconclusive
O=C(Nc1ccccc1)c1ccc(S(=O)(=O)N2CCCCC2)cc1	Shiga inhibitor 19, CHX counter 11
Nc1ccccc1SCC(=O)Nc1ccc2c(c1)OCO2	Shiga inhibitor 73, CHX counter 23
COc1cccc(CN(C(=O)c2cc3ccccc3oc2=O)C2CC2)c1	Shiga inhibitor 78, CHX counter 26
Cn1cccc1CNC(=S)Nc1ccccc1F	none
CCOC(=O)CSc1nc(-c2ccc3c(c2)OCO3)ccc1C#N	AmpC inh detg inconclusive, Shiga inhibitor 78, CHX counter 52
O=C1c2ccccc2C(=O)N1CCCCN(C(=O)c1cc2ccccc2oc1=O)c1ccc(F)cc1F	Shiga inhibitor 74, CHX counter 60
O=C(O)CC1NC(=O)N(c2ccccc2)C1=O (centres undefined)	none (no result: AMA1-RON2 inh)
C/C(=N\Nc1cc(N2CCOCC2)ncn1)c1cccc([N+](=O)[O-])c1	none
COc1ccc(Nc2nc(NCc3ccco3)nc(N/N=C/c3ccc(O)cc3)n2)cc1	Shiga inhibitor 70, CHX counter 16
O=C1Nc2ccccc2S/C1=C/c1cccs1	Shiga inhibitor 62, CHX counter 28
CSC(=S)N/N=C/c1ccc(N(C)C)cc1	AmpC inh detg inconclusive, Shiga inhibitor 68, CHX counter 43
C=C(C)C(=O)Nc1cccc(C2=NOC3(C2)C[C@@H](C(N)=O)N(C(=O)CC(c2ccccc2)c2ccccc2)C3)c1 (some centres undefined)	none
Cc1c(C(=O)NCCCN2CCCC2=O)oc2ccc(S(=O)(=O)N3CCOCC3)cc12	none
O=C(NCCc1csc(-c2ccc(Cl)cc2)n1)c1cccs1	none (no result: Shiga inhibitor, SARS PLP yeast, AmpC inh no detg, AMA1-RON2 inh, CHX counter)
O=C(C1=COCCO1)N1CCN(S(=O)(=O)c2cccc(Cl)c2Cl)CC1	AmpC inh detg inconclusive
CCOC(=O)CSC1=C(C#N)C(c2ccccc2OCC)C(C#N)C(=O)N1 (centres undefined)	none
COc1ccc(Br)c(Cn2c(C)c(C(=O)N(C)Cc3ccc(F)cc3)sc2=O)c1	none (no result: AmpC inh detg, Shiga inhibitor, SARS PLP yeast, AmpC inh no detg, CHX counter)
OCCNCc1cccc(OCc2ccc(Cl)cc2)c1	none
